Reference: PubChem BioAssay AID1159580 (chemical genetic matrix, 2015)
Values joined by “and” are separate entries in the source; they are usually repeats but may differ in a detail not shown here. Equal values may be shown once. Out of some 5,500 compounds screened, about 2,000 (36%) were called active. Not shown: some 18% with an inconclusive outcome. No stated cut-off is given here; in the data, active means normalized growth mostly below about 0.91 (no sharp cut-off); inconclusive means no clear call, values can overlap the other calls; inactive means mostly above about 0.92. The list shows a part of the results.

Assay: chemical genetic growth profiling, strain panel (AID 1159580);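 further: tested at 20 µM; growth read once vehicle control cultures reached saturation at 30 °C; 1 = growth at the plate median or of vehicle wells; lower values mean less growth of the strain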
Details: S. cerevisiae deletion strains, growth OD

Measured: normalized growth

Cc1ccsc1/C=C/C1=NCCCN1C
inactive: locus YAL013W, strain DEP1, active compounds read low 1.01 | locus YAL021C, strain ccr4, active compounds read low 1 | locus YAL026C, strain drs2, active compounds read low 0.996 | locus YAL030W, strain snc1, active compounds read low 0.996 | locus YBL061C, strain skt5, active compounds read low 0.984 | locus YBR009C, strain hhf1, active compounds read low 1 | locus YBR021W, strain FUR4, active compounds read low 1.02 | locus YBR023C, strain chs3, active compounds read low 0.984 | locus YBR171W, strain sec66, active compounds read low 0.99 | locus YBR229C, strain ROT2, active compounds read low 1.01 | locus YBR231C, strain swc5, active compounds read low 1.07 | locus YBR279W, strain paf1, active compounds read low 0.992 | locus YCL011C, strain gbp2, active compounds read low 0.982 | locus YCL016C, strain dcc1, active compounds read low 0.996 | locus YCL029C, strain bik1, active compounds read low 0.969 | locus YCL061C, strain MRC1, active compounds read low 0.992 | locus YCL069W, strain vba3, active compounds read low 0.986 | locus YCR088W, strain abp1, active compounds read low 0.993 | locus YDL005C, strain med2, active compounds read low 0.983 | locus YDL035C, strain GPR1, active compounds read low 1.02 | locus YDL040C, strain nat1, active compounds read low 0.985 | locus YDL074C, strain BRE1, active compounds read low 0.995 | locus YDL101C, strain DUN1, active compounds read low 0.991 | locus YDL134C, strain PPH21, active compounds read low 1.02 | locus YDL185W, strain tfp1, active compounds read low 0.938 | locus YDL192W, strain arf1, active compounds read low 0.972 | locus YDR001C, strain nth1, active compounds read low 0.996 | locus YDR069C, strain doa4, active compounds read low 0.993 | locus YDR101C, strain arx1, active compounds read low 0.965 | locus YDR137W, strain rgp1, active compounds read low 0.941 | locus YDR150W, strain NUM1, active compounds read low 0.998 | locus YDR159W, strain sac3, active compounds read low 0.998 | locus YDR162C, strain NBP2, active compounds read low 1.01 | locus YDR195W, strain ref2 1.01 | locus YDR297W, strain sur2, active compounds read low 1 | locus YDR318W, strain mcm21, active compounds read low 0.972 | locus YDR334W, strain swr1, active compounds read low 0.986 | locus YDR335W, strain msn5, active compounds read low 0.991 | locus YDR388W, active compounds read low 0.98 | locus YDR392W, strain spt3, active compounds read low 0.992 | locus YDR502C, strain sam2, active compounds read low 1 | locus YEL003W, strain gim4, active compounds read low 0.996 | locus YEL037C, strain rad23, active compounds read low 0.995 | locus YEL061C, strain CIN8 (second series), active compounds read low 0.992 | locus YEL061C, strain CIN8, active compounds read low 1 | locus YER015W, strain faa2, active compounds read low 0.971 | locus YER016W, strain bim1, active compounds read low 0.982 | locus YER110C, active compounds read low 0.982 | locus YER111C, strain swi4, active compounds read low 0.989 | locus YER155C, strain BEM2 (second series), active compounds read low 1 | locus YER155C, strain BEM2, active compounds read low 0.988 | locus YER167W, strain BCK2, active compounds read low 1.01 | locus YFR010W, strain ubp6, active compounds read low 0.992 | locus YGL078C, strain dbp3, active compounds read low 0.984 | locus YGL086W, strain mad1, active compounds read low 1.01 | locus YGL167C, strain pmr1, active compounds read low 0.987 | locus YGL173C, strain kem1, active compounds read low 0.987 | locus YGL227W, strain vid30, active compounds read low 0.991 | locus YGL240W, strain doc1, active compounds read low 1 | locus YGL248W, strain PDE1, active compounds read low 1.02 | locus YGL253W, strain hxk2, active compounds read low 0.995 | locus YGR078C, strain PAC10, active compounds read low 1 | locus YGR135W, strain pre9, active compounds read low 1.01 | locus YGR229C, strain SMI1, active compounds read low 1.03 | locus YGR252W, strain gcn5, active compounds read low 1.06 | locus YHR013C, strain ard1, active compounds read low 0.978 | locus YHR027C, strain rpn1, active compounds read low 0.982 | locus YHR030C, strain SLT2, active compounds read low 1 and 0.986 | locus YHR079C, strain IRE1 (second series), active compounds read low 0.963 | locus YHR079C, strain IRE1, active compounds read low 0.974 | locus YHR094C, strain hxt1, active compounds read low 0.956 | locus YHR129C, strain ARP1, active compounds read low 1 | locus YHR142W, strain chs7, active compounds read low 0.997 | locus YHR200W, strain rpn10, active compounds read low 0.984 | locus YIL066C, strain RNR3, active compounds read low 0.998 | locus YIL073C, strain SPO22, active compounds read low 0.91 | locus YIL125W, strain kgd1, active compounds read low 0.984 | locus YIR030C, strain dcg1, active compounds read low 0.976 | locus YJL092W, strain hpr5, active compounds read low 0.993 | locus YJL095W, strain BCK1 (second series), active compounds read low 0.991 | locus YJL095W, strain BCK1, active compounds read low 0.988 and 1 | locus YJL115W, strain asf1, active compounds read low 0.99 | locus YJL129C, strain trk1, active compounds read low 0.985 | locus YJL134W, strain LCB3, active compounds read low 1 | locus YJL154C, strain vps35, active compounds read low 0.984 | locus YJL164C, strain tpk1, active compounds read low 0.99 | locus YJL166W, strain qcr8, active compounds read low 0.994 | locus YJL168C, strain set2, active compounds read low 0.984 | locus YJL187C, strain SWE1 (second series), active compounds read low 0.99 | locus YJL187C, strain SWE1, active compounds read low 0.997 | locus YJR043C, strain POL32, active compounds read low 1.01 | locus YJR066W, strain TOR1, active compounds read low 0.967
